# Reference: PubChem BioAssay AID540308 (The Scripps Research Institute Molecular Screening Center, 2011)
# In all, about 360,000 compounds went through this assay and about 3,500 (0.97%) were called active.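 Rule for the calls: active = activation above a per-plate cutoff, the mean activation of sample wells on that plate plus 3 SD (cut at about 8% in these data); inactive = the rest.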 The sample as a whole holds a higher share of actives than the screen did.
# Target: Melanocortin receptor 4 (Homo sapiens) (UniProt P32245)
# Sequence (P32245 whole entry, looked up): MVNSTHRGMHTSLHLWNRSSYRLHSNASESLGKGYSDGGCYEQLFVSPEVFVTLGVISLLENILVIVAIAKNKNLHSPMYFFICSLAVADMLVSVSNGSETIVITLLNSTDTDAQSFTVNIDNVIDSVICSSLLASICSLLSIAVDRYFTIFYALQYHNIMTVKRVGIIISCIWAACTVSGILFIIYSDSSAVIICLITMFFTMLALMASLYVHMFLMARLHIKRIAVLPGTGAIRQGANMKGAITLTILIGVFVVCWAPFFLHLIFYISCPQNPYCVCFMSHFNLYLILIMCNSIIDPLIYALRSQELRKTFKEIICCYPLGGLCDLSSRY
# Assay: activators of MC4R beta-arrestin recruitment – cell-based, luminescence, agonist arm of biased-ligand search, primary screen (AID 540308)
# Details: U2OS MC4R beta-arrestin complementation, at 8.9 µM, active compounds read high, percent of melanotan II response, DMSO zero
row,SMILES,activation
1,CCOC(=O)CNC(=O)/C=C/c1c(Cl)cccc1Cl,-0.83% (inactive)
2,COc1ccc(NC(=O)c2cc(-c3cc(OC)c(OC)c(OC)c3)nc3ccccc23)c(OC)c1,1.47% (inactive)
3,COc1ccc(-c2noc(C(C)NS(=O)(=O)c3ccc(NC(C)=O)cc3)n2)cc1 (stereo not given),-3.52% (inactive)
4,Cn1c(=S)sc2ccc3ccccc3c21,18.2% (active)
5,O=C(Nc1nnc(Cc2ccccc2)s1)c1cnccn1,-0.34% (inactive)
6,COc1ccc(-c2cc(NC(C)=O)c3ncc(-c4cc(OC)c(OC)c(OC)c4)n3c2)cn1,-0.61% (inactive)
7,CCCCCCCCCCOC(=O)Cn1c(COc2cccc(OC)c2)[n+](C)c2ccccc21,21.1% (active)
8,N#CC(=C1SC=CS1)c1nc(-c2ccccc2)cs1,30.3% (active)
9,O=C(Cn1cnc2c(nnn2-c2ccccc2)c1=O)N1CCC(Cc2ccccc2)CC1,11.7% (active)
10,COc1ccc(Nc2nc(NCc3ccco3)nc(N/N=C/c3ccccc3Cl)n2)cc1,-2% (inactive)
11,CCc1ccc(OC2(C)CCN(CCOc3ccc(C)cc3)C2)cc1 (stereo not given),3.54% (inactive)
12,CC(=O)Nc1cncc(-c2ccccc2CO)n1,-1.61% (inactive)
13,CN(C)c1cccc(NC(=O)c2ccc(-c3ccc(F)c(F)c3)c3ccoc23)c1,0.91% (inactive)
14,Cc1noc(C)c1-c1ccc(C(=O)NCc2ccncc2)c2occc12,-0.03% (inactive)
15,COc1cccc(-c2cnc3c(NC(C)=O)cc(-c4cccc(NC(C)=O)c4)cn23)c1,7.42% (inactive)
16,CSc1ncccc1C(=O)Nc1ccc2c(c1)OCO2,-2.93% (inactive)
17,CCc1nc2ccc(C(=O)NCCNC(C)=O)cn2c1N(CC)Cc1cccc(Br)c1,-0.75% (inactive)
18,COc1c(Cl)cc(C(=O)Nc2ccc(Cl)cn2)cc1Cl,10.6% (active)
19,Cc1cc(O)ccc1-c1cc(C(=O)NCc2cc(C(F)(F)F)cc(C(F)(F)F)c2)[nH]n1,2.75% (inactive)
20,CCc1nc2c(OCc3ccc(C(F)(F)F)cc3)cccn2c1N(C)C(=O)CC(C)C,-1.6% (inactive)
21,CCc1nc2c(OCc3ccccc3)cccn2c1N(C)C(=O)c1ccco1,-0.58% (inactive)
22,COc1ccc(S(=O)(=O)N/N=C\c2ccc(OC)c(COc3ccc(C)cc3[N+](=O)[O-])c2)cc1,12.8% (active)

row,SMILES,activation
1,O=C(Cc1ccc(-c2ccccc2)cc1)NC(c1ccccc1)c1ccccc1,9.56% (active)
2,CS(=O)(=O)Nc1cccc(-c2cn3ccccc3n2)c1,-3.26% (inactive)
3,CC(=O)Nc1cc(-c2ccccc2F)cn2c(-c3cccc(C(F)(F)F)c3)cnc12,22.5% (active)
4,O=C1CC(NNc2ccccc2)C(=O)N1c1cccc(Cl)c1 (stereo not given),2.47% (inactive)
5,COc1ccc(-n2cc(-c3ccccc3)c3c(=S)nc[nH]c32)cc1,2.91% (inactive)
6,O=C(NCCO)c1cccc(-c2cccc3nccn23)c1,-1.27% (inactive)
7,CCNC(=O)C1CCCN(C(=O)c2ccc(OC)cc2OC)CC1 (stereo not given),0.47% (inactive)
8,COc1ccc(CCCNC(=O)C2Cc3c(-c4cccc(C(N)=O)c4)ccnc3O2)cc1 (stereo not given),-1.12% (inactive)
9,CCc1ccc(CN(C)C(=O)C2CCC(=O)N(Cc3cccc(OC)c3)C2)nc1 (stereo not given),-1.43% (inactive)
10,COc1ccc(-c2cc(NC=O)c3ncc(-c4ccccc4)n3c2)cc1OC,21.5% (active)
11,COc1ccc(OC)c(NC(=O)C2(C)CCN2C(=O)Cc2ccccc2)c1 (stereo not given),-0.64% (inactive)
12,CCOCc1nnc(NC(=O)CSc2ccc(C)cc2)s1,-1.16% (inactive)
13,CC1(C(=O)NCc2ccco2)Cc2c(-c3ccc4c(c3)OCO4)ccnc2O1 (stereo not given),0.01% (inactive)
14,COc1cccc(-c2cnc(C(O)c3ccccc3OC)[nH]2)c1 (stereo not given),-2.21% (inactive)
15,CC1(C(=O)NS(=O)(=O)c2ccccc2)CCN1C(=O)C1CCCCC1 (stereo not given),-1.69% (inactive)
16,O=C(NC(=S)Nc1ccc(S(=O)(=O)Nc2ncccn2)cc1)c1cccc(Br)c1,-2.77% (inactive)
17,Nc1nc(CSc2nnnn2-c2ccccc2)nc(Nc2ccccc2)n1,3.67% (inactive)
18,OC(c1ccccc1)c1nc(/C=C/c2ccc(C(F)(F)F)cc2)cs1 (stereo not given),1.43% (inactive)
19,CC1(C(=O)NS(=O)(=O)c2cccc(F)c2)CCN1C(=O)Cc1cc(F)ccc1F (stereo not given),-0.76% (inactive)
20,Cc1ccc(C(O)c2ncc(-c3ccccc3F)[nH]2)cc1F (stereo not given),-0.39% (inactive)
21,COc1ccc(CN2CCC(C)(Oc3cccc(F)c3)C2)c2ccccc12 (stereo not given),0.37% (inactive)
22,COc1ccccc1N1CCN(c2ncnc3sc(C)c(-c4ccccc4)c23)CC1,2.5% (inactive)

row,SMILES,activation
1,CC1(C(=O)NS(=O)(=O)c2ccccc2)CCN1C(=O)c1ccccc1 (stereo not given),-1.65% (inactive)
2,O=C(Nc1ccc(Cl)cc1)c1csc([C@H]2C[C@H](O)[C@@H](CO)O2)n1,-0.15% (inactive)
3,Cc1cc(=O)n2nc(N3CCCC(C(=O)NCc4ccc(Cl)cc4)C3)sc2n1 (stereo not given),-1.57% (inactive)
4,Cc1ccc(/C=N/NC(=O)COc2ccccc2-c2ccccc2)cc1,1.38% (inactive)
5,COCCNc1ncnc2c1ncn2[C@H]1CN(Cc2ccc(OC)cc2)C[C@@H](CO)O1,0% (inactive)
6,CCN(CC(=O)Nc1ccccc1C(=O)NC1CC1)Cc1cccs1,-0.58% (inactive)
7,Cc1nc2c(OCc3ccc(Cl)cc3Cl)cccn2c1N(C)CC1CC1,-3.94% (inactive)
8,CC(C)Nc1ncnc2c1ncn2[C@H]1CN(Cc2ccncc2)C[C@@H](CO)O1,2.39% (inactive)
9,Cc1nc2c(OCC(=O)C(C)(C)C)cccn2c1N(C)Cc1cccs1,-0.1% (inactive)
10,COc1ccc(CNC(=O)c2nnn(CC(=O)Nc3cc(C)cc(C)c3)c2N)cc1,0.3% (inactive)
11,CCN(CC)S(=O)(=O)c1ccc(OC)c(NC(=O)CCc2c(C)noc2C)c1,-1.81% (inactive)
12,CCOc1ccc(Cl)cc1-c1cc(C(=O)NCc2cccs2)[nH]n1,1.31% (inactive)
13,Cc1ccc(-c2cnc(C(O)c3cc(Cl)cc(Cl)c3)[nH]2)cc1 (stereo not given),9.5% (active)
14,Cc1cccc(-c2cnc(C(O)c3cc(C)cc(C)c3)[nH]2)c1 (stereo not given),-1.6% (inactive)
15,O=C(/C=C/c1c(Cl)cccc1Cl)NCc1ccccc1,19.2% (active)
16,Oc1c(Br)cc(/C=N/NC(=S)NCC2CCCO2)cc1Br (stereo not given),-1.36% (inactive)
17,Cc1ccc(-n2c(C)cc(/C=C(\C#N)C(=O)NCC3CCCO3)c2C)cc1 (stereo not given),-2.19% (inactive)
18,COCCNC(=O)C1CCCN(Cc2ccccc2Cl)CC1 (stereo not given),-0.57% (inactive)
19,OC[C@@H]1CN(Cc2ccc(-c3ccccc3)cc2)C[C@H](n2cnc3c(NC4CCCC4)ncnc32)O1,5.7% (inactive)
20,COc1ccc(CN(Cc2ccc(OC)cc2)C(=O)c2cccs2)cc1,-3.4% (inactive)
21,COc1ccc(-c2csc(C(O)c3cccc(Cl)c3)n2)cn1 (stereo not given),-0.23% (inactive)
22,CCCCOc1ccc(NC(=O)CSCC(=O)OCC)cc1,0.02% (inactive)

row,SMILES,activation
1,COc1cc(C2C(C(=O)Nc3ccc(F)cc3)=C(C)Nc3nc(CCCO)nn32)cc(OC)c1OC (stereo not given),-1.43% (inactive)
2,Cc1cccc(NC(=O)Nc2cccc(Oc3c(F)c(F)c(F)c(F)c3F)c2)c1,15.8% (active)
3,O=C(NCCNc1ccc([N+](=O)[O-])cc1)c1cccc2c(Br)cccc12,8.32% (active)
4,COc1ccc(-c2noc(COc3ccc(Cl)c(C)c3)n2)cc1,9.56% (active)
5,O=C(N/N=C\c1cccnc1)c1cc(-c2ccccc2)nc2c(Cl)cccc12,-0.85% (inactive)
6,CCCS(=O)(=O)NC(=O)C1(C)CCCN(C(=O)c2ccnc(Cl)c2)C1 (stereo not given),-0.96% (inactive)
7,CSc1nc2sc3c(c2c(=O)[nH]1)CCc1ccccc1-3,12.4% (active)
8,N#Cc1ccc(-c2ccc3nccn3c2)cc1,-0.91% (inactive)
9,Cc1ccc(C)c(C(=O)COC(=O)Cn2[nH]c(=O)c3ccccc3c2=O)c1,-1.85% (inactive)
10,OC(c1ccc(F)cc1)c1ncc(-c2cccc(C(F)(F)F)c2)[nH]1 (stereo not given),1.88% (inactive)
11,O=C(NCc1cccnc1)c1cc(C2CCCCN2C(=O)CCc2ccccc2)on1 (stereo not given),-1.7% (inactive)
12,COc1ccc2sc(-c3ccc(S(C)(=O)=O)cc3)c(C#Cc3cncn3C)c2c1,35.2% (active)
13,Cn1c(Nc2ccc(F)cc2)nc2cc(-c3ccsc3)sc2c1=O,2.85% (inactive)
14,O=C(Nc1cccc(Cc2ccccc2)c1)Nc1ccc2nc([C@@H]3O[C@H](CO)[C@@H](O)[C@H](O)[C@H]3O)[nH]c2c1,-0.22% (inactive)
15,COc1ccc(C(=O)N2CCCCC2c2cc(C(=O)Nc3ccccc3)no2)cc1 (stereo not given),-1.46% (inactive)
16,CC(=O)NC(c1ccccc1)c1nc(-c2ccccc2C)cs1 (stereo not given),0.3% (inactive)
17,CCOC(=O)c1c(C)[nH]c(C(=O)NCCN2CCOCC2)c1C,-1.01% (inactive)
18,Cc1ccc(CC2(C)C(=O)Nc3ccc(OC(F)(F)F)cc32)cc1 (stereo not given),6.29% (inactive)
19,Cc1ccc(-c2nn(-c3ccccc3)cc2/C=C2\SC(=S)N(CCCCCC(=O)O)C2=O)o1,8.64% (active)
